We go through six molecules from PubChem BioAssay.

A short description of experiment [1]: compounds binding Alexa647 anti-His antibody – biochemical, small-molecule microarray, 635 nm fluorescence, artefact control for SMM control protein annotation, primary screen (AID 1128).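 Note: score merges feature fluorescence with signal-to-noise for each printed compound spot.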 The note with it: higher = more signal.
The subject of experiment [2] is Human papillomavirus type 1a E7 protein (residues 1-88). Briefly: HPV1a E7 small-molecule binders, primary screen, biochemical, small-molecule microarray, residues 1-88, 635 nm (AID 1129). Conditions: small-molecule microarray binding, fluorescence 635 nm; higher = more signal.
In experiment [3] the target is Focal adhesion kinase 1 (Homo sapiens) (UniProt Q05397). Kind of experiment: PTK2 protein binding on printed compound slides – biochemical, small-molecule microarray, 635/667 nm fluorescence, BSA, DTT, primary screen (AID 1130).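 Note: composite of spot emission at 667 nm and signal to noise over triplicate slides.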 Conditions: 635 nm fluorescence, higher = more signal.
Experiment [4] deals with Fibrinogen (Alexa647-labelled). Briefly: Alexa647-fibrinogen binding to printed small molecules – biochemical, small-molecule microarray, 635/667 nm fluorescence, artefact control for SMM control-protein annotation, profiling panel (AID 1131).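 Note: z-score merges 667 nm fluorescence with per-spot signal-to-noise over triplicate slides.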 Conditions: fibrinogen-A647 binding fluorescence, higher = more signal.
The target of experiment [5] is Follistatin (Homo sapiens) (UniProt P19883). Briefly: FST protein binding to printed compounds – biochemical, small-molecule microarray, 635/667 nm fluorescence, primary screen (AID 1132). Conditions: 635 nm fluorescence, higher = more signal.
Experiment [6] addresses Fibroblast growth factor 2 (Homo sapiens) (UniProt P09038). Kind of experiment: basic fibroblast growth factor binding to printed compounds – biochemical, small-molecule microarray, 635/667 nm fluorescence, primary screen (AID 1133). Conditions: FGF2, fluorescence 635/667, higher = more signal.
The nature of experiment [7]: JC-1 mitochondrial potential readout, lung cancer cells – cell-based, A549, JC-1 fluorescence, basal, 24 h, 100 nL, profiling panel (AID 1138).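 Note: A549 lung adenocarcinoma cells under basal conditions with no added stimulus; test concentration not given here.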 The note with it: higher = more signal.
A further experiment concerns Lefty1. Kind of experiment: Lefty1 protein binding to printed compounds – biochemical, small-molecule microarray, 635/667 nm fluorescence, primary screen (AID 1139). The note with it: fluorescence 635/667, higher = more signal.
The subject of experiment [8] is wheat germ agglutinin (Triticum aestivum), Alexa647-labelled. Kind of experiment: Alexa647-WGA lectin binding to printed small molecules – biochemical, small-molecule microarray, 635/667 nm fluorescence, artefact control for SMM control-protein annotation, profiling panel (AID 1140).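 Note: score merges 667 nm feature emission with signal to noise over triplicate slides.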 The note with it: WGA-A647 binding, 635 nm fluorescence, higher = more signal.
For experiment [9], the target named is Luciferin 4-monooxygenase (Photinus pyralis) (UniProt P08659). Briefly: inhibition of purified Photinus pyralis luciferase – biochemical, luminescence, purified enzyme, 2006 set, primary screen (AID 1141).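 Note: cell-free assay with purified firefly luciferase at 100 ng per well in PBS; test concentration not given here.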 Conditions: purified firefly luciferase, SteadyGlo luminescence, 30 min; higher = more signal, called active from +8 up or from −8 down.
Experiment [10] concerns Wnt5a (protein binding on small-molecule microarray). Kind of experiment: small molecules binding Wnt5a protein – biophysical, small-molecule microarray, 635/667 nm fluorescence, primary screen (AID 1142).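 Note: fluorescence read at 667 nm with signal to noise per printed feature.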 Conditions: 635 nm fluorescence, higher = more signal.
The nature of experiment [11]: ATP-based viability of Huh7 replicon cells – cell-based, CellTiter-Glo luminescence, basal, 48 h, cytotoxicity control for HCV replication inhibitor project, primary screen (AID 1143).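 Note: Huh7 hepatoma cells carrying a hepatitis C replication reporter with no stimulus; test concentration not given here.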 The note with it: higher = more signal, called active from +8 up or from −8 down.
The nature of experiment [12]: Pseudomonas biofilm growth suppression – PAO1 strain, BacTiter-Glo luminescence, LB-PBS, primary screen (AID 1144). The note with it: P. aeruginosa PAO1 biofilm, 12 h, higher = more signal.
Experiment [13] can be described thus: basal CRE-LacZ reporter activity in PC12 – cell-based, unstimulated, primary screen (AID 1145). Conditions: no forskolin, luminescence, 4.5 h, higher = more signal, called active from +8 up or from −8 down.
The nature of experiment [14]: forskolin-driven CRE-LacZ activity in PC12 – cell-based, CRE-LacZ reporter, forskolin-stimulated, primary screen (AID 1146).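 Note: PC12 cells with 6xCRE LacZ reporter stimulated by forskolin 10 µM; beta-galactosidase reporter signal reflecting CREB driven transcription.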 The note with it: luminescence, 4.5 h, higher = more signal, called active from +8 up or from −8 down.
Experiment [15] concerns the target Streptavidin (Streptomyces avidinii) (UniProt P22629). Kind of experiment: compounds binding control protein streptavidin – biophysical, small-molecule microarray, 635/667 nm fluorescence, artefact control for SMM compound annotation, primary screen (AID 1147).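 Note: signal reflects streptavidin binding to arrayed compounds as a control protein.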 The note with it: higher = more signal.
The nature of experiment [16]: probe aInhba binding on compound microarray – biochemical, small-molecule microarray, 635/667 nm fluorescence, primary screen (AID 1148).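 Note: score merges 667nm spot fluorescence with signal-to-noise for antibody binding to printed compounds.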 The note with it: higher = more signal.
For experiment [17], the target named is Torsin-1A (Homo sapiens) (UniProt O14656). Kind of experiment: TOR1A wild-type binding on microarray – cell lysate, small-molecule microarray, lysate, 635/667 nm, primary screen (AID 1149). Conditions: COS7 hTOR1A-WT lysate, 635 nm fluorescence, higher = more signal.
Experiment [18] shares this target. Kind of experiment: torsin A mutant lysate binding on microarrays – cell lysate, small-molecule microarray, COS7 lysate, 635/667 nm fluorescence, primary screen (AID 1150).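 Note: score pools 667 nm emission and signal to noise measuring lysate protein binding.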 The note with it: COS7 hTOR1A mutant lysate, 635 nm fluorescence, higher = more signal.
Experiment [19] concerns Sonic hedgehog protein (Shh). Briefly: Sonic hedgehog microarray binding compounds – biochemical, small-molecule microarray, 635/667 nm fluorescence, primary screen (AID 1151).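 Note: Shh protein binding to compounds spotted on small-molecule microarray slides; score combines spot fluorescence intensity with signal-to-noise across triplicate slides.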 Conditions: 635 nm fluorescence, higher = more signal.

The source made the active and inactive calls. Unless noted, the rule behind the calls is not given here.

Torsin-1A (Homo sapiens), sequence (O14656 whole entry, looked up): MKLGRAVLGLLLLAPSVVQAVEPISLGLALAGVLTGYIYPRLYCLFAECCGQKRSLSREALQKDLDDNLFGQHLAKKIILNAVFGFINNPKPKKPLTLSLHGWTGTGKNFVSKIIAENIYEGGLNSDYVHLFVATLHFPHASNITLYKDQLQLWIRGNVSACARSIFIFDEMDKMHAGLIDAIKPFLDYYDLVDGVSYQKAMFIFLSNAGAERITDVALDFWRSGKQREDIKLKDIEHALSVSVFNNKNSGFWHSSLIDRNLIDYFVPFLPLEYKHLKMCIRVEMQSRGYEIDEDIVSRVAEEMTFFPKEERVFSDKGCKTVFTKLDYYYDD
Focal adhesion kinase 1 (Homo sapiens), sequence (Q05397 whole entry, looked up): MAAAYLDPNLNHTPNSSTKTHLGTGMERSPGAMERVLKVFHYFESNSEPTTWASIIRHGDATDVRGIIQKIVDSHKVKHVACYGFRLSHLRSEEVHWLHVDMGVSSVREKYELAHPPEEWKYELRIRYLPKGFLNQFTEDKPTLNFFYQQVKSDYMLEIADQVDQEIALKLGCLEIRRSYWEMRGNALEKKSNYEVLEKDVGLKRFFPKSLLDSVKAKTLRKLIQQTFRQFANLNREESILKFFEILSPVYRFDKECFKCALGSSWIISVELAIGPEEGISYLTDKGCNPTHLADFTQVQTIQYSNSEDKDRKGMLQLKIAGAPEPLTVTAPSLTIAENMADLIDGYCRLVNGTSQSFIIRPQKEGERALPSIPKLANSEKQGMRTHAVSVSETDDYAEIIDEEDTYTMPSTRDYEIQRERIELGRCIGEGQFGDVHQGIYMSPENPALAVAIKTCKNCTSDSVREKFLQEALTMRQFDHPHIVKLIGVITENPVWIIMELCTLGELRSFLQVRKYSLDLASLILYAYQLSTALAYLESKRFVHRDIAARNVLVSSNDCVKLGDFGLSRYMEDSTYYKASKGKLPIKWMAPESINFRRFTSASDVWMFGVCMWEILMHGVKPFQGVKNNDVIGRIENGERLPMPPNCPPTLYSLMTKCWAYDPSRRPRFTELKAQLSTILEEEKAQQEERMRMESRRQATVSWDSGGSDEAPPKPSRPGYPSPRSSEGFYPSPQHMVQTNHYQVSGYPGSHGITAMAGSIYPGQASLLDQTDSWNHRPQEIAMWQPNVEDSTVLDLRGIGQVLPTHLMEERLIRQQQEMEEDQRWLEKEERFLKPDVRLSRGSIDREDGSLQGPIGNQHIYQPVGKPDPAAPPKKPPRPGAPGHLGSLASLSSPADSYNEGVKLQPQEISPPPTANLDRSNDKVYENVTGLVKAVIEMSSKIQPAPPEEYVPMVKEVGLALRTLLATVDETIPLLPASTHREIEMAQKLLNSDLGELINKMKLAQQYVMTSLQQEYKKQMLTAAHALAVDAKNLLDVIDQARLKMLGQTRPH
Fibroblast growth factor 2 (Homo sapiens), sequence (P09038 whole entry, looked up): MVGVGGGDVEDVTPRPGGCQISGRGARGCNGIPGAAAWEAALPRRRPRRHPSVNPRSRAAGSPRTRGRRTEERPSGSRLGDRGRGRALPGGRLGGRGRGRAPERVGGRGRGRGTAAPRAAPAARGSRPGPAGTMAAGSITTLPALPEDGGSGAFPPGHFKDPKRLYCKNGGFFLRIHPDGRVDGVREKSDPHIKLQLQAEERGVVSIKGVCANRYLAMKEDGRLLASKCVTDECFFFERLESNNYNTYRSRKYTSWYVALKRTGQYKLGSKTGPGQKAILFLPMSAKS
Streptavidin (Streptomyces avidinii), sequence (P22629 whole entry, looked up): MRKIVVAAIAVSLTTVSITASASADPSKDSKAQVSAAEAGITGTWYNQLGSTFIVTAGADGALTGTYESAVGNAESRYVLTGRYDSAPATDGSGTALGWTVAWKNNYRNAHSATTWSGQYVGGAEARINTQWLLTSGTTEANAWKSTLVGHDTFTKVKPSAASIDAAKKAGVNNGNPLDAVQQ
Follistatin (Homo sapiens), sequence (P19883 whole entry, looked up): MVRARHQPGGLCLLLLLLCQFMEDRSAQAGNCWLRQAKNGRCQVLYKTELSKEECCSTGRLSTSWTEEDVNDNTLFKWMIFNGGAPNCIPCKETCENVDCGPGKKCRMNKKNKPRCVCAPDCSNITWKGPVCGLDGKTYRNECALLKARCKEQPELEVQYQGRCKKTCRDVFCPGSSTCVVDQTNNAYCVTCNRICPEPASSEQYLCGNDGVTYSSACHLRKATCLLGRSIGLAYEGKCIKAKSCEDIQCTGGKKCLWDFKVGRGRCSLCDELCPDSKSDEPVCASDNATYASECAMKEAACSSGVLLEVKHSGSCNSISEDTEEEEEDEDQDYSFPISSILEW
Luciferin 4-monooxygenase (Photinus pyralis), sequence (P08659 whole entry, looked up): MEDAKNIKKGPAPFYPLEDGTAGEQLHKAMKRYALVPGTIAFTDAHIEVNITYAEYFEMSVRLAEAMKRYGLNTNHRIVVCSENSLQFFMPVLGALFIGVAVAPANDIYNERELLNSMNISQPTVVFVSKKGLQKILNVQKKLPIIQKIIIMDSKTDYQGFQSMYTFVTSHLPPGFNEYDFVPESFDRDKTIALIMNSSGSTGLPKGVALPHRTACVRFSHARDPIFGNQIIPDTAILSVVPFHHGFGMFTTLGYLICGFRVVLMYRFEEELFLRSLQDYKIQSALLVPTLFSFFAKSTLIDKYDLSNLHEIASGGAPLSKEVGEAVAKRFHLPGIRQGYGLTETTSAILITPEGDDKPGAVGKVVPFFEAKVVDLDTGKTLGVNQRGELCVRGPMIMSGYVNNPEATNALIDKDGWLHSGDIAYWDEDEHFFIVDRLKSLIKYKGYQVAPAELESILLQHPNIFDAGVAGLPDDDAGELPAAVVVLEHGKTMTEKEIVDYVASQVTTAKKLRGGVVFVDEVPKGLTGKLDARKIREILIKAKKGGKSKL

With `O=C1C[C@@](C(=O)NCC(F)(F)F)(c2ccc([N+](=O)[O-])cc2)[C@@H](c2ccc(CO)cc2I)N1C1CCCCC1`, the composite z-score in experiment [1] amounted to 0.226; in [2], 1.25; in [3], 0.466; in experiment [4] it was 0.9; in experiment [5] it was 1.05; in experiment [6], 1.26. In addition, the composite z-score is 0.394 with Lefty1; 0.834 in experiment [8]; 0.318 in experiment [10]; 0.514 in [15]; -0.0421 in [16]; 0.281 in the experiment with Torsin-1A (Homo sapiens) [17]. Moreover, the composite z-score with Torsin-1A (Homo sapiens) [18] came to 0.35; in experiment [19] it was 0.491. In addition, the z-score is 1.8 in experiment [7]; 0.59 (inactive) in experiment [9]; -4.26 (inactive) in experiment [11]; -0.148 (inactive) in experiment [12]; 0.558 (inactive) in [13]; -0.503 (inactive) in experiment [14].

With `C=CC[C@@]1(C(=O)NCCN2CCOCC2)N=C(c2ccc(OCCCO)cc2)O[C@@H]1c1ccccc1N=[N+]=[N-]`, the composite z-score in experiment [1] came to 0.373; in experiment [2], 0.126; in [3], 0.503; in [4] it was 0.161; in experiment [5] it was 1.36; in experiment [6], 0.399. Moreover, the composite z-score in the experiment on Lefty1 was 0.113; in experiment [8], 1.18; in experiment [10], 0.298; in experiment [15], 0.236; in experiment [16], -0.0093; with Torsin-1A (Homo sapiens) [17], -0.0075. Further, the composite z-score was 0.416 with Torsin-1A (Homo sapiens) [18] and -0.203 in experiment [19]. Besides, the z-score was 0.404 in [7]; -5.94 (inactive) in experiment [9]; -1.56 (inactive) in experiment [11]; 0.45 (inactive) in experiment [12]; 0.185 (inactive) in experiment [13]; -0.461 (inactive) in experiment [14].

`CC1(C)[C@@H]2CC(C(O)C3C=CC4C(=O)N(c5ccccc5)C(=O)C4N3Nc3ccc([N+](=O)[O-])cc3)=C[C@H]1C2` (stereo not given in full): the composite z-score in experiment [1] is 1.11; in experiment [2], 1.27; in experiment [3] it was 0.368; in [4], 1.04; in experiment [5], 1.16; in experiment [6], 0.488. The composite z-score came out at 0.619 in the experiment with Lefty1; 0.728 in [8]; 0.909 in [10]; 1.18 in experiment [15]; 0.0179 in [16]; 1.18 with Torsin-1A (Homo sapiens) [17]. Besides, the composite z-score came out at 0.537 with Torsin-1A (Homo sapiens) [18] and 0.808 in experiment [19]. Moreover, the z-score in [7] was -1.25; in experiment [9], 0.285 (inactive); in experiment [11], -1.2 (inactive); in experiment [12], -0.88 (inactive); in experiment [13] it was 0.323 (inactive); in [14], 0.617 (inactive).

As to `COc1cc(COC(C)=O)ccc1OC(C)=O`, the composite z-score in experiment [1] is -0.0364; in experiment [2], 0.262; in [3], 0.661; in experiment [4], 0.0038; in experiment [5] it was 0.512; in experiment [6] it was 0.102. In addition, the composite z-score is 0.45 with Lefty1; -0.155 in [8]; 1.27 in [10]; -0.114 in [15]; 0.257 in experiment [16]; 0.343 with Torsin-1A (Homo sapiens) [17]. Besides, the composite z-score with Torsin-1A (Homo sapiens) [18] was 0.141; in [19], 0.857. In addition, the z-score in experiment [7] was 1.47; in [9] it was -1.52 (inactive); in experiment [11], -1.68 (inactive); in experiment [12], -1.48 (inactive); in experiment [13], 1.42 (inactive); in [14], 68.7 (active).

As for `NCCCCCNC(=O)[C@@H]1C[C@@H]2C(=O)N[C@@H](Cc3ccccc3)C(=O)N2[C@@H]1c1ccc(O)cc1`, the composite z-score in experiment [1] worked out at 1.85; in experiment [2] it was 0.958; in experiment [3], 0.255; in [4], 0.89; in experiment [5], 1.28; in experiment [6], 0.871. Moreover, the composite z-score in the experiment with Lefty1 was determined as 0.865; in [8], 0.86; in experiment [10], 0.0588; in experiment [15] it was 1.38; in [16], 0.174; with Torsin-1A (Homo sapiens) [17], 0.202. The composite z-score turned out to be 0.394 in the experiment with Torsin-1A (Homo sapiens) [18] and 1.2 in [19]. Further, the z-score in [7] is 0.972; in experiment [9] it was -0.365 (inactive); in [11] it was 0.0478 (inactive); in [12], -0.35 (inactive); in [13], 0.281 (inactive); in [14], -0.629 (inactive).

Take `O=C1C2C=CC(C(O)c3cccc4ccccc34)N(Nc3ccccc3F)C2C(=O)N1c1ccccc1` (stereo not given): the composite z-score in [1] is 1.22; in experiment [2], 1.25; in experiment [3], 0.792; in experiment [4], 1; in experiment [5] it was 0.829; in [6] it was -0.276. Also, the composite z-score in the experiment on Lefty1 stood at 0.345; in [8], 1.4; in [10] it was 0.115; in [15] it was 1.66; in experiment [16], 0.103; in the experiment with Torsin-1A (Homo sapiens) [17], 1.44. Further, the composite z-score in the experiment with Torsin-1A (Homo sapiens) [18] was 0.993; in experiment [19], -0.458. Also, the z-score in experiment [7] was -0.968; in experiment [9] it was 1.24 (inactive); in [11] it was -0.586 (inactive); in experiment [12], -0.732 (inactive); in experiment [13], -0.62 (inactive); in experiment [14], 0.276 (inactive).
